The whole screen tested about 310,000 compounds, of which about 14,000 (4.5%) showed an effect of 50% or more. Effects have a minus sign here. Shown is part of a subset that was picked to be rich in strong results.
The molecules below were run against human ether-à-go-go-related gene (hERG) potassium channel (human, UniProt Q12809) (assay: primary screen, population patch clamp on CHO cells stably expressing hERG; higher = less effect of the substance).
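Note: peak tail current of the secondary pulse compared with the same well before compound.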

human ether-à-go-go-related gene (hERG) potassium channel, sequence (Q12809 whole entry, looked up): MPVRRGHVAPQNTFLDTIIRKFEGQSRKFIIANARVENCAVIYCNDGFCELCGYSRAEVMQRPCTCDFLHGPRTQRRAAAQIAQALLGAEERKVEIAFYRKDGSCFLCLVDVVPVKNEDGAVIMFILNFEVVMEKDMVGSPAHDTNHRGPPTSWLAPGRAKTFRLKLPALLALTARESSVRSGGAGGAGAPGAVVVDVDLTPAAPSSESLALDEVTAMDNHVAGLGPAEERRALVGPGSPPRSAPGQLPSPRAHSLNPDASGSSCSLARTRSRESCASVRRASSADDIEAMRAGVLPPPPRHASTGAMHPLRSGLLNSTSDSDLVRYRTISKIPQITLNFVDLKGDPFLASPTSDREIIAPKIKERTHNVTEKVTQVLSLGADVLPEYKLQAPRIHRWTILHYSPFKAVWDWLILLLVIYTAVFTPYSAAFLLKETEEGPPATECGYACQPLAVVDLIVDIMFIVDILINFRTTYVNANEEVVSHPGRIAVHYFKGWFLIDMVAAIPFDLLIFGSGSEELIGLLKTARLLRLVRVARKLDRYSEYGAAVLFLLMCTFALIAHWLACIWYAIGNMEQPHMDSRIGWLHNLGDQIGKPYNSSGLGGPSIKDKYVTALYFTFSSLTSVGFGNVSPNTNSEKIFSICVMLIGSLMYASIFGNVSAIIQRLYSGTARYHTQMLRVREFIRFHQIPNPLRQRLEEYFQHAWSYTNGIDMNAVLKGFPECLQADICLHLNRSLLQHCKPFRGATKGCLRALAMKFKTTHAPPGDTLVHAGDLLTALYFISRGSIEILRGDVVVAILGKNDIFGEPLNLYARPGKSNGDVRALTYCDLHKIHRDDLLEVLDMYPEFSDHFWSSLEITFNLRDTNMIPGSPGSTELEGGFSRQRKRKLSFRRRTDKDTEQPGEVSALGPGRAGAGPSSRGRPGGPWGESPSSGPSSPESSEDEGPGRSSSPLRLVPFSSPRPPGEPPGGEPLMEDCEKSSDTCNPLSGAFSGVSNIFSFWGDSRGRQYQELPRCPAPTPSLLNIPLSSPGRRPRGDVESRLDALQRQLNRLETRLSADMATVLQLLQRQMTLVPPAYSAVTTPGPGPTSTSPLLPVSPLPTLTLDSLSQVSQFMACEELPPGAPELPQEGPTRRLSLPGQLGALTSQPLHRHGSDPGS

| SMILES | hERG current change (%, negative = inhibition) at 10uM |
| --- | --- |
| O=C(/C=C/c1cccc(Cl)c1)Nc1ccncc1 | -17.1% |
| COc1ccc2oc(C(=O)NCc3cc(OC)c(OC)cc3OC)c(C)c2c1 | 0.174% |
| CCOc1ccc(N2CC(O)(c3cccs3)[N+]3=C2CCCC3)cc1.[Br-] (stereo not drawn) | -69.7% |
| N#Cc1ccccc1NC(=S)NC(=O)C1CCC1 | 9.95% |
| O=S(=O)(Nc1ccc(Cl)cc1)c1cccc2cccnc12 | 12.8% |
| CC1(C)Cn2c(nnc2-c2ccccc2)S1 | 14.1% |
| Cc1cc(=O)[nH]c(SCc2nc3ncccn3c2Br)n1 | 14.6% |
| Cn1c2c(c(=O)n(C)c1=O)C(c1cccc([N+](=O)[O-])c1)Nc1ccccc1O2 (stereo not drawn) | -12.3% |
| Cc1[nH][nH]c(=O)c1N=Nc1ccc(Cl)cc1 | 2.19% |
| COc1ccc(-c2nc(NC(=O)CSCCO)sc2C)cc1 | -4.57% |
| COC(=O)c1c(C)n(Cc2ccccc2)c2ccc(O)cc12 | 14.8% |
| CSc1ccc(CN2CCN(C(=O)c3ccncc3)CC2)cc1 | -21.4% |
| Nc1c(C(=O)Nc2ccc3c(c2)OCCO3)nnn1Cc1cccc(F)c1 | -4.88% |
| Cc1onc(-c2ccccc2Cl)c1C(=O)Nc1nnc(-c2ccc(Cl)cc2Cl)s1 | 17% |
| O=C(CCc1ccc(S(=O)(=O)NCc2ccccc2)cc1)N1CCN(Cc2ccc3c(c2)OCO3)CC1 | -41.2% |
| COc1cc(NS(=O)(=O)c2c(C)[nH]c(C)c2C(=O)N2CCCCC2)cc(OC)c1OC | 5.18% |
| Cn1cc(CN2CCCC(C(=O)c3ccc(-c4ccccc4)c(F)c3)C2)cn1 (stereo not drawn) | -55.4% |
| CN1CCN(c2ccccc2NC(=O)c2ccc(Br)o2)CC1 | -67.9% |
| COc1ccccc1N1CCN(Cc2cccc(OC)c2OC)CC1 | -12.5% |
| Cc1ccc2sc(N(CCCN(C)C)C(=O)c3ccc(S(=O)(=O)N(C)C4CCCCC4)cc3)nc2c1C.Cl | -8.13% |
| Cc1cc(C)n2nc(CC(=O)NC3CCCCCCC3)nc2n1 | -70.9% |

| SMILES | hERG current change (%, negative = inhibition) at 10uM |
| --- | --- |
| Cn1c(C(=O)NCCN2CCc3ccccc3C2)cc2c(=O)n(C)c3ccccc3c21 | -11.8% |
| CCOc1ccc(C(=O)NCC(=O)N2CCCCCCC2)cc1OCC | 1.47% |
| CC1CN(Cc2ccccc2)c2nc3c(c(=O)n(CC(N)=O)c(=O)n3C)n2C1 (stereo not drawn) | 14.5% |
| COc1ccc(C)cc1NC(=O)CN1CCN(CC(=O)Nc2ccccc2F)CC1 | -48.7% |
| COc1ccc(C[C@H]2CN3C(=NC[C@@H]3C)N2CCNC(=O)CCC2CCCCC2)cc1 | -69% |
| Cc1cc(C(=O)O[C@H]2[C@H](Cc3ccccc3)NS(=O)(=O)[C@H]3C[C@@H]4C=C[C@]23O4)ccc1[N+](=O)[O-] | -1.67% |
| CCOCCCNC(=O)c1cccc(OC2CCN(S(C)(=O)=O)CC2)c1 | 12.6% |
| COc1ccc(-c2csc(NC(=O)C3CC(=O)N(Cc4ccco4)C3)n2)cc1 (stereo not drawn) | -70.4% |
| CC(=O)N1CCCN(C(=O)c2cc(COc3c(F)cccc3F)on2)CC1 | 6.58% |
| COc1ccc2cc(C(=O)C3CCCN(C(=O)c4sc(C)nc4C)C3)ccc2c1 (stereo not drawn) | -22.8% |
| CC(C)c1cc(CNC(=O)C2CCC(=O)N(CCc3ccc(Cl)cc3)C2)on1 (stereo not drawn) | -68.1% |
| CC(C)Cc1ccc(CN2CCC(n3nccc3NC(=O)C3CCCC3)CC2)cc1 | -72.4% |
| Cc1cc2c(cc1S(=O)(=O)Nc1ccc(OC(F)(F)F)cc1)OCC(=O)N2 | -42.5% |
| N#Cc1c(-c2ccccc2)nc(SCC(=O)Nc2ccc(OC(F)(F)Cl)cc2)[nH]c1=O | 28.5% |
| CCOC(=O)C1(CCc2ccccc2)CCN(CC(O)CO)CC1 (stereo not drawn) | -40.3% |
| COC(=O)c1c(NC(=O)c2ccc([N+](=O)[O-])o2)sc2c1CCN(C(C)C)C2.Cl | -25.1% |
| Cc1cccn2c(=O)c3cc(C(=O)NCC(C)C)sc3nc12 | -3.21% |
| Cl.ClCCN1C2=NCCCN2c2ccccc21 | -26.4% |
| COc1cc(C(=O)Nc2cccnc2)cc(OC)c1OC | 16.3% |
| Cl.O=C(C(c1ccccc1)c1ccccc1)N1CCN(CC(O)COc2ccccc2)CC1 (stereo not drawn) | -13.7% |
| Cc1cc(C(=O)N2CCCC(N3CCN(c4ccccc4C)CC3)C2)n(C)n1 (stereo not drawn) | -88.8% |
